Test results reported in PMC4336329 (PLoS ONE, 2015).
The campaign covered roughly 310,000 compounds. About 14,000 (4.5%) showed an effect of 50% or more. The effect is printed as a negative number. The list comes from a sample in which strong results are over-represented; it also holds similar structures and randomly drawn compounds.

biological target: human ether-à-go-go-related gene (hERG) potassium channel (human, UniProt Q12809); assay: primary screen, population patch clamp on CHO cells stably expressing hERG; higher = less effect of the substance
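Note: peak tail current of the secondary pulse compared with the same well before compound.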

Sequence of human ether-à-go-go-related gene (hERG) potassium channel (Q12809 whole entry, looked up): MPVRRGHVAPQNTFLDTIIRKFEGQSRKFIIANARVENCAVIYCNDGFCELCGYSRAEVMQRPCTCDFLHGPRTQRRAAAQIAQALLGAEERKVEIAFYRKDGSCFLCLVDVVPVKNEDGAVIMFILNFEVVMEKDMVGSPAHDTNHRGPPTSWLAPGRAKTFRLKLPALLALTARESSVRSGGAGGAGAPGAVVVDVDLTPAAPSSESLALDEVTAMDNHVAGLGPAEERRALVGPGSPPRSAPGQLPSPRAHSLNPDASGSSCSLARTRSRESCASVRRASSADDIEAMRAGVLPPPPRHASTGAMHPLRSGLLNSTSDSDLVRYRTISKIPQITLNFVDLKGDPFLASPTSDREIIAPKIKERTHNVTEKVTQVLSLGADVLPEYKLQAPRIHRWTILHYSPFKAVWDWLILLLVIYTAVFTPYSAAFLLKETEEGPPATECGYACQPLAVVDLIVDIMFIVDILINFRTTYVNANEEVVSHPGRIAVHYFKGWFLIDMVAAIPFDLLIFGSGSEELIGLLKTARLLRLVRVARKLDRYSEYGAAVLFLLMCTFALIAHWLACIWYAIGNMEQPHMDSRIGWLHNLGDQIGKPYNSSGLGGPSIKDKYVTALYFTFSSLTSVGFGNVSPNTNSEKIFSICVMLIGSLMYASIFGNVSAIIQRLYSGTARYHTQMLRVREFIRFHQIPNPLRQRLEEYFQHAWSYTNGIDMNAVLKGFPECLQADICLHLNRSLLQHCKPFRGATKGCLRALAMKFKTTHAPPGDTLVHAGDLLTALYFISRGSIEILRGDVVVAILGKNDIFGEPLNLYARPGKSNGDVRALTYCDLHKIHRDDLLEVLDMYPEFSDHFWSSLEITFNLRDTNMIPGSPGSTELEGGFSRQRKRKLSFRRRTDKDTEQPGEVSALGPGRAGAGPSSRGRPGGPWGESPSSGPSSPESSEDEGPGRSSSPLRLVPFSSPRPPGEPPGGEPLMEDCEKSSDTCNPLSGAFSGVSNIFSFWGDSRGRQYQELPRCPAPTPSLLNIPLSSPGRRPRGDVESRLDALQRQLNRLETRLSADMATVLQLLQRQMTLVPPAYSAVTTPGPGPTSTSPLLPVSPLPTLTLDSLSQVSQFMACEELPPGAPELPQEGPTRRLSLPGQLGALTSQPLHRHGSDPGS

SMILES	hERG current change (%, negative = inhibition) at 10uM
Cc1ccc(C)c2[nH]c(=O)c(CN(CCN3CCCC3)C(=O)Nc3cccc(Cl)c3)cc12	-74.1%
Cc1ccc(C(=O)N/C(=C\c2ccco2)C(=O)NCCCn2ccnc2)cc1C	-39.8%
CCN(C(=O)Cn1nc(C)c([N+](=O)[O-])c1C)C1CCS(=O)(=O)C1 (stereo not drawn)	24.1%
OC(CNCCc1ccc(Cl)cc1)COCc1ccco1 (stereo not drawn)	-44.6%
COCCN1CCN(Cc2nc(Cc3ccc(OC)c(OC)c3)no2)CC1	3.84%
CC(Oc1cccc(Cl)c1)C(=O)Nc1ccncc1 (stereo not drawn)	3.81%
COc1ccc(OC)c(Nc2cc(C)nc3ccccc23)c1	-57.6%
C=CCn1c(O)c(C(C)=Nc2cccc(C(=O)O)c2)c(=O)[nH]c1=O	1.4%
Cc1nonc1OCCNCCNc1ccc([N+](=O)[O-])cc1Cl	-49.7%
O=C(c1cccs1)N(Cc1cc2ccccc2[nH]c1=O)c1ccccc1	-11.8%
CSC[C@H](NC(=O)Cc1c(C)c2cc3c(C)c(C)oc3cc2oc1=O)C(=O)N[C@@H](Cc1ccccc1)C(=O)O	1.76%
CN(C)C(CNC(=O)c1ccc(NS(=O)(=O)c2cccc([N+](=O)[O-])c2)cc1)c1ccco1 (stereo not drawn)	12.4%
Cc1ccc(S(=O)(=O)N(C)CC(=O)Nc2ccncc2)cc1	-8.2%
CCCN1CCC(=O)N([C@H](CSc2ccc(Br)cc2)c2ccccc2)CC1	-76.2%
COc1ccccc1C(=O)Nc1ccnn1C1CCN(C(=O)c2ccoc2)CC1	-47.4%
CCOC(=O)c1c(C)[nH]c(C)c1S(=O)(=O)NCC(=O)Nc1ccccn1	17.9%
CCOc1ccc2nc(NC3=NC(C)(C)C=C(C)N3)nc(C)c2c1	-47.8%
CC(C)(C)NC(=O)COc1coc(CN2CCN(Cc3ccccc3)CC2)cc1=O	-1.29%
O=C(N/C(=C\c1ccco1)C(=O)N1CCC(O)CC1)c1ccccc1	27.7%
Cc1ccc(-n2ncc3c(=O)n(CC(=O)NC4CCCC4)cnc32)cc1C	5.66%
CCn1c(SCc2ccccc2)nnc1C1CCN(S(=O)(=O)c2ccc(OC)cc2)CC1	-60.8%

SMILES	hERG current change (%, negative = inhibition) at 10uM
COc1ccccc1/C=C/CN1CCN(c2ccccc2)CC1	-15.6%
CCOC(=O)N1CCN(S(=O)(=O)c2ccc(C(=O)N(CCN(C)C)c3nc4c(C)cccc4s3)cc2)CC1.Cl	-37.5%
CCN(CC(=O)Nc1ccccc1OC)C(=O)c1ccc(NS(=O)(=O)c2ccc(C(C)=O)cc2)cc1	0.13%
Cc1ccc(S(=O)(=O)Cc2ccc(C(=O)N3CCC(C(N)=O)CC3)o2)cc1	30.7%
Cc1cc(Br)ccc1OCCN1CC(C)OC(C)C1.O=C(O)C(=O)O (stereo not drawn)	-17.8%
Cc1cc(C)cc(NC(=O)COc2coc(CN3CCc4ccccc43)cc2=O)c1	2.85%
CC(=O)c1ccc(OCC(C)Oc2ccc(C#N)cc2)cc1 (stereo not drawn)	-62.8%
CC(C)CN1CCN(Cc2ccc3ncccc3c2)CC1CCO (stereo not drawn)	-13.2%
Cc1ccc(CN2CCN(Cc3cccc4nccnc34)CC2CCO)cc1 (stereo not drawn)	-66.6%
O=C(N/N=C/c1cn(-c2ccccc2)nc1-c1ccc2c(c1)OCCO2)c1ccncc1	15.2%
CN(C)S(=O)(=O)N1CCN(C(=O)N2CCCCC2)CC1	3.64%
COc1ccc(Cl)cc1NC(=O)CN(C)Cc1ccc(OC)c(OC)c1	-9.72%
COc1ccccc1NC(=O)N1CCC(C(=O)c2ccc(Cl)cc2)CC1	-72.7%
COc1ccccc1/C=C/CN1CCOCC1	-3.9%
Cc1ccc(NC(=O)CN2CCC(C(=O)c3ccc(F)cc3)CC2)cc1	-72.5%
COc1ccc(OC)c(NC(=O)COC(=O)Cn2nnc(-c3ccccc3)n2)c1	2.66%
CC(=O)Nc1c(C(=O)O)oc2ccc(Cl)cc12	2.23%
CCn1cc(CN2CCc3c([nH]c4ccccc34)C2c2cccc(OC)c2OC)c(C)n1 (stereo not drawn)	7.99%
O/N=C\c1ccccc1Oc1ccc(F)cc1	12.8%
Cc1ccc(C(=O)N/C(=C\c2ccco2)C(=O)NCCCn2ccnc2)cc1	-64.3%
CC1Cc2ccccc2N1c1ncnc2c1nnn2Cc1ccccc1 (stereo not drawn)	-0.652%
